Laboratory results published in PubChem BioAssay AID720533 (National Center for Advancing Translational Sciences (NCATS), 2013).
About 750 (4.2%) of roughly 18,000 compounds were called active. Roughly 13% stayed inconclusive and do not appear here. The sample as a whole holds a higher share of actives than the screen did. Unmarked numbers belong to inactive results. Calls follow the shape of the full dose curve; tested in HEK293 cells.

Assay: qHTS for Inhibitors of binding or entry into cells for Lassa Virus
Settings: Lassa virus pseudotyped entry inhibition, cell-based qHTS; series mostly up to 49.2 µM; activity change, negative = inhibition: at the top concentration
% is scaled to controls: 0 for no effect and ±100 for the full control effect; potency is read from the fitted curve at half-maximal effect.

Structure (SMILES)	activity change, negative = inhibition	Potency
CC1C(=O)N(Cc2cn(Cc3ccco3)nn2)CCS(=O)(=O)N1Cc1ccc(-c2cccc(CO)c2)cc1 (configuration not stated)	-19.8%	
CN1CCCC1CCO[C@@](C)(c1ccccc1)c1ccc(Cl)cc1 (some centres not stated)		12.6 µM (active)
O=c1[nH]c(=O)c2nc3ccccc3nc2[nH]1	4.84%	
O=C(NCc1ccco1)O[C@@H]1C(=O)c2cc(Br)ccc2O[C@H]1c1ccc2c(c1)OCO2	-1.63%	
COc1ccc(Nc2ncnc3ccc(OC)cc23)cc1	4.87%	
C=C(CCN1C=C(C(=O)OCC)C(c2ccccc2)NC1=O)OC (configuration not stated)	-11% [at 8.59 µM]	
O=S(O)CNc1ccc(S(=O)(=O)c2ccc(NCS(=O)O)cc2)cc1	1.37%	
COc1c(O)c2c(=O)cc(OC)c3c4c(OC)cc(=O)c5c(O)c(OC)c6c(c(c1C[C@@](C)(O)[C@H]6C(C)=O)c23)c54		35.5 µM (active)
CC(O)(COc1ccccc1)c1ccc2c(c1)CN(Cc1cn[nH]c1-c1ccc(F)cc1)CCO2 (configuration not stated)	-20.1%	
CO[C@]1(NC(=O)CSC(F)F)C(=O)N2C(C(=O)O)=C(CSc3nnnn3CCO)CO[C@H]21	-13.4%	
CC[C@H]1CN2CCc3cc(OC)c(OC)cc3[C@@H]2C[C@@H]1C[C@H]1NCCc2cc(OC)c(OC)cc21		0.1 µM (active)
Cc1cccc(CN2CCN(C3CN(Cc4cn(Cc5ccccc5F)nn4)S(=O)(=O)C3)CC2)c1 (configuration not stated)	23.5%	
Oc1c(Cl)cc(Cl)c(Cl)c1Cc1c(O)c(Cl)cc(Cl)c1Cl		6.31 µM (active)
COC(=O)c1ccccc1-c1cc(C)cc2c1OC(CNC(=O)C1CCOC1)C2 (configuration not stated)	-27.8%	
COCOc1cc(OC)ccc1C(=O)/C=C/c1ccc([N+](=O)[O-])cc1	-5.23%	
Cc1c2ccc(N(C)c3ccnc(Nc4cccc(S(N)(=O)=O)c4)n3)cc2nn1C	-0.986%	
CCCCCCN1C[C@@H](O)[C@H](n2cc(-c3ccc(F)cc3)nn2)C[C@H]1c1ccccc1	-27.3%	
COC(C)C(C(=O)OCC1=CCN2CC[C@H](O)[C@@H]12)C(C)C (some centres not stated)	inactive	
CO[C@H]1C=CO[C@@]2(C)Oc3c(C)c(O)c4c(O)c(c(/C=N/N5CCN(C)CC5)c(O)c4c3C2=O)NC(=O)/C(C)=C\C=C[C@H](C)[C@H](O)[C@@H](C)[C@@H](O)[C@@H](C)[C@H](OC(C)=O)[C@@H]1C	-2.8%	
O=C(Nc1ccc(O)cc1)c1ccccc1O	-7.09%	
COCCN1C(=S)NC(c2cccc(F)c2)C(C(=O)OC)=C1C (configuration not stated)	11% [at 8.59 µM]	
COC(=O)C(C(=O)OC)[C@@H](NC=O)c1ccccc1	3.12%	
